Data from PubChem BioAssay (NCI).
About 83,000 compounds went through this panel and 20% of them were active in at least one assay; those are over-represented in the sample as a whole.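 In brief: 96-well plates, 48 h treatment, single concentration, percent growth endpoint.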 Unmarked numbers belong to inactive results. Calls of active or inactive are those of the source. The calls were made as follows: active = growth percent below 10; inactive = the rest.

Legend:
Assay in all cases: NCI-60 one-dose screen, 48 h (100 = growth as untreated, 0 = no growth, -100 = all killed)
SR leukemia = settings: 10 µM
RPMI-8226 leukemia = settings: 10 µM
OVCAR-8 ovarian = settings: 10 µM
OVCAR-5 ovarian = settings: 10 µM
OVCAR-4 ovarian = settings: 10 µM
SK-OV-3 ovarian = settings: 10 µM
IGROV1 ovarian = settings: 10 µM
OVCAR-3 ovarian = settings: 10 µM
HS 578T breast = settings: 10 µM
NCI/ADR-RES ovarian = settings: 10 µM
T-47D breast = settings: 10 µM
MDA-MB-435 melanoma = settings: 10 µM
MCF7 breast = settings: 10 µM unless noted
HCT-116 colon = settings: 10 µM
HCC-2998 colon = settings: 10 µM
KM12 colon = settings: 10 µM
SW-620 colon = settings: 10 µM
BT-549 breast = settings: 10 µM

| SMILES | growth (SR leukemia) | growth (RPMI-8226 leukemia) | growth (OVCAR-8 ovarian) | growth (OVCAR-5 ovarian) | growth (OVCAR-4 ovarian) | growth (SK-OV-3 ovarian) | growth (IGROV1 ovarian) | growth (OVCAR-3 ovarian) | growth (HS 578T breast) | growth (NCI/ADR-RES ovarian) | growth (T-47D breast) | growth (MDA-MB-435 melanoma) | growth (MCF7 breast) | growth (HCT-116 colon) | growth (HCC-2998 colon) | growth (KM12 colon) | growth (SW-620 colon) | growth (BT-549 breast) |
| --- | --- | --- | --- | --- | --- | --- | --- | --- | --- | --- | --- | --- | --- | --- | --- | --- | --- | --- |
| CC1(C)/C(=C\CO)C2CCC1C2 (centres undefined) | 97.8% | 91.6% | 114% | 105% | 111% | 99.8% | 112% | 119% | 101% | 105% | 101% | 123% | 104% | 96.8% | 104% | 114% | – | – |
| O=c1[nH]nc(SC2CCCCC2)c(=O)[nH]1 | 97.6% | 102% | 101% | 99% | 98.9% | 93.2% | 101% | 96.2% | 92% | 94.3% | 99.6% | 105% | 97.5% | – | – | 107% | 98.6% | – |
| O=C(CS)Nc1ccc2ccccc2c1 | 94.9% | 44.9% | 114% | 102% | 116% | 108% | 107% | – | – | 112% | 90.9% | 116% | 85.3% | 94.6% | 80.5% | 102% | 95.2% | 118% |
| CCC/C=C(\C)C(C)(C#N)C(=O)OCC (centres undefined) | 100% | 95.1% | 101% | 110% | 107% | 111% | 107% | 124% | – | 110% | 112% | 96.3% | 97.1% | 120% | 118% | 110% | 109% | 116% |
| O=C(O)CCCCNC(=O)c1ccccc1 | 95.7% | 103% | 108% | 116% | 108% | 97.9% | 108% | – | 108% | 94.8% | 88.2% | 113% | 101% | 101% | 94.3% | 99% | 107% | 103% |
| O=C(/C(=N/O)c1ccccc1)c1ccccc1 | 110% | 99.5% | 103% | 111% | 102% | 106% | – | 116% | 101% | 113% | 90.2% | 108% | 87.9% | 98% | 107% | 107% | 107% | 98% |
| Nc1ccc(N=Nc2ccc(O)cc2)c(N)n1 | 80% | 38.1% | 75% | 104% | 59.2% | 97.3% | 89.4% | 73.4% | – | 64.5% | 82.8% | 69.3% | 93.4% | 86.3% | 81.5% | 43.2% | – | 57.2% |
| COc1cc(C2NC(=O)C(C#N)=C(Nc3cccc(C)c3)S2)ccc1O (centres undefined) | 107% | 81.4% | 105% | 111% | 102% | 103% | – | 106% | 96.5% | 110% | 93.5% | 104% | 92.9% | 103% | 106% | 104% | 104% | 101% |
| O/N=C/c1ccc(O)cc1O | 110% | 94.8% | 94.1% | 94.7% | 109% | 103% | 117% | 112% | – | 104% | 94% | 107% | 98.6% | 114% | 105% | 99% | 102% | – |
| CC1(c2ccccc2)NC(=O)NC1=O (centres undefined) | 102% | 105% | 103% | 109% | 115% | 107% | 105% | 121% | – | 114% | 109% | 113% | – | 111% | 102% | 112% | 115% | – |
| c1ccc2c(c1)Sc1ccccc1S2 | 117% | 99.2% | 99.3% | 108% | 98.8% | 112% | 106% | 113% | 102% | 101% | – | 110% | 95.7% | 106% | 92.5% | 108% | 104% | 97.5% |
| NC(CSC(c1ccccc1)(c1ccccc1)c1ccccc1)C(=O)O (centres undefined) | 15.3% | 4.13% (active) | 22.6% | 41.8% | 74.6% | 17% | 63.3% | 15.9% | – | 93% | 15.5% | -66.6% (active) | 2.58% (active) | 19.9% | 15.9% | 22.5% | 24.8% | 47.4% |
| CC1(C)Nc2cccc3c(N=Nc4ccc(N=Nc5ccccc5)c5ccccc45)ccc(c23)N1 | 107% | 97% | 109% | 94.9% | 91.1% | 95.6% | 52.1% | – | 104% | 98.1% | 76.7% | 109% | 79.4% | 70.5% | 93.2% | 106% | 89.4% | 124% |
| C=CC[N+](C)(C)C | 90.8% | 101% | 106% | 102% | 109% | 108% | 99.7% | 118% | 95.5% | 105% | 103% | 102% | – | – | 103% | 114% | 107% | – |
| O=c1[nH]cc(Cl)cc1O | 76.2% | 69.9% | 91% | 106% | 101% | 101% | 91% | 88.3% | 91% | – | 70.5% | 76.4% | 91.2% | 94.3% | 96.9% | 57.7% | 98.6% | 90.6% |
| NC(=O)N/N=C\c1ccco1 | 107% | 105% | 109% | 118% | 121% | 102% | 99.6% | 125% | – | 101% | 107% | 118% | – | – | 99.3% | 113% | 107% | 94.9% |
| C=CCOC(=O)C(=O)OCC=C | 82.1% | 103% | 101% | 97.5% | 110% | 105% | – | 118% | 130% | 117% | 93.9% | 120% | 101% | 101% | 107% | 102% | 103% | 101% |
| CCCCN(CCCC)CCCO | 113% | 158% | 99.8% | 99.4% | 108% | 110% | 125% | 101% | – | 105% | 107% | 117% | 96.7% | 110% | 94.1% | 104% | 120% | – |
| CCCCOC(=O)c1ccc(C(C)C)cc1 | 102% | 110% | 106% | 102% | 102% | 90.4% | 100% | 106% | 108% | 97.3% | 88.7% | 103% | 94.9% | 85.4% | 107% | 104% | – | – |
